High-throughput results: PubChem, National Center for Advancing Translational Sciences (NCATS)
Most compounds without a hit are left out; they make up all but 21% or so of the library.
Shiga inhibitor: Shiga toxin inhibition; Vero cells, Shiga toxin protein synthesis inhibition reporter; 290,000 compounds, 9.2% hits; inhibition, % at 38.7 µM; in the data active = inhibition mostly above about 28%, no sharp cut-off; inactive = mostly below about 43%; note: 0% is about no effect
AMA1-RON2 inh: AMA1-RON2 (P. falciparum) interaction inhibition; AlphaScreen AMA1-biotinylated RON2 peptide binding; Potency, µM (top dose mostly 58.2 µM), inactives show top-dose activity change, negative = inhibition, hits mostly inhibitors; 360,000 compounds, 0.2% hits;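 note: potency is the fitted concentration of half-maximal effect; 0% = vehicle wells and -100% = peptide control; nearly all actives have a fitted effect of over 45% in size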
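AMA1 (3D7) with his tag at 25 nM final met compounds first, then biotinylated RON2 peptide at 25 nM; detection used donor plus acceptor beads, 10 µg/mL apiece, read by AlphaScreen after 30 min at room temperature.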
HCV inh: HCV inhibition; Huh7.5.1 HCVcc-Cre infection, luciferase reporter, 44 h; Potency, µM (highest dose often 41.8 µM), for the others: at the highest dose activity change, negative = inhibition, actives largely listed as inhibitors; 340,000 compounds, 3.4% hits; note: potency is the fitted concentration of half-maximal effect; % is set by controls: 0 for no effect and ±100 for the full control effect
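Infectious HCVcc-Cre (~0.5 moi) was added to cells just after compound, with cells seeded 4 h earlier at 1,000 per well. Luciferase activity after 44 h culture reported infection; substrate was incubated 15 min at room temperature before reading.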
Pf growth 48h: P. falciparum growth inhibition at 48 hours (one generation). AID 504832. Potency, µM (top dose mostly 28.7 µM), without a hit: at the highest dose activity change, negative = inhibition, usual class: inhibitors. P. falciparum luciferase growth in erythrocytes, 48 h. 310,000 compounds, 5.9% hits; note: potency is the fitted concentration of half-maximal effect; % is set by controls: 0 for no effect and ±100 for the full control effect
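Compounds are pin-transferred into medium, infected erythrocytes (2% hematocrit, 0.1% parasitemia final) are added, and plates sit one parasite generation at 37 C in 5% CO2. Detection reagent is then added and luminescence measured.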
CHX counter: counter-screen for Shiga toxin inhibitors: cycloheximide protein synthesis inhibition. cell reporter, cycloheximide protein synthesis inhibition counterscreen. 300,000 compounds, 12% hits. max response, %; in the data active = max response mostly above about 13%, no sharp cut-off; inactive = mostly below about 14%; note: read at 38.3 µM for the half of the compounds with a filed dose; 0% is about no effect
Pf growth 96h: inhibits malaria parasite growth, 96 h | P. falciparum luciferase reporter growth, 96 h | Potency, µM (titrated, usually from 28.7 µM), inactives show at the top dose activity change, negative = inhibition, most hits filed as inhibitors | 320,000 compounds, 6.9% hits | AID 504834; note: potency is the fitted concentration of half-maximal effect; % is set by controls: 0 for no effect and ±100 for the full control effect
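Erythrocytes infected with luciferase-expressing P. falciparum were dispensed at 2% hematocrit and 0.05% parasitemia (final), then incubated with compounds 96 hours at 37 C in 5% CO2. Luminescence after detection reagent addition reported growth.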
* = called active by the depositor; i = inactive; ? = inconclusive; / = no result shown; + = active, no number; [ ] = dose if it differs, or a comment. Unless noted, calls come from the whole dose curve; as a rule, active = well fitted curve in the direction sought with a large enough effect; inconclusive = small, poorly fitted or top-dose-only effect, or another doubt; inactive = no such curve, though single readings can be large; an effect the other way counts as inactive or inconclusive.

SMILES	Shiga inhibitor	AMA1-RON2 inh	HCV inh	Pf growth 48h	CHX counter	Pf growth 96h
COc1ccc2nc(NC(=O)C3CCN(S(=O)(=O)c4cccnc4)CC3)sc2c1	-15.7	0.0%	?	/	-6.3	-8.2%
Cc1cccc(NC(=O)Cc2nc(-c3c[nH]c(C(=O)N4CCCC4)c3)cs2)c1	/	6.8%	?	11.7µM*	/	?
CCCCN(C(=O)CSc1cc(C)c2ccc(OC)cc2n1)c1c(N)n(Cc2ccccc2)c(=O)[nH]c1=O	-17.9	82.7%	?	-16.3%	-2.2	11.7µM*
CCOc1ccc(C(=O)Nc2cc(C)on2)cc1	73.2*	2.1%	-2.7%	22.5%	30.7*	1.9%
CC(=O)NCCNc1nc2cc(-c3cscc3C)sc2c(=O)n1C	/	-11.8%	/	/	/	/
Cc1ccc(C(=O)NC(=S)NCC2CCCO2)cc1[N+](=O)[O-] (stereo not given)	15.1	-20.3%	-14.4%	0.7%	4.7	17.1%
Cc1ccc(C)c(C(C)NC(=O)Cc2cccs2)c1 (stereo not given)	-12.0	-2.4%	13.0%	-2.5%	6.1	-8.4%
N/C(=N\c1nc2ccccc2o1)NC(=O)c1ccccc1Br	80.5*	86.7%	?	74.7%	32.7*	28.8%
O=C(COC(=O)Cc1ccsc1)Nc1ccc(Br)cc1F	/	-0.6%	-10.4%	31.3%	/	24.2%
COc1ccc(Cl)cc1NC(=S)NC1CCCC1	-1.3	5.6%	-24.4%	?	-0.2	?
O=C(NC1CCCCC1)c1ccc(OC2CCN(Cc3ccccn3)CC2)cc1	-13.6	14.8%	9.5%	?	-1.9	-5.0%
Cc1cc(NC(=O)c2nn3cccnc3c2Cl)no1	34.5*	-2.7%	4.1%	/	40.3*	204.6%
CCCNc1nc2c(c(=O)n(C)c(=O)n2C)n1CCCc1ccccc1	6.0	16.6%	?	?	-0.6	1.47µM*
C=CCn1c(CNC(=O)c2ccccc2F)nnc1SCc1nc2ccccc2c(=O)[nH]1	11.6	0.0%	17.1%	3.7%	0.5	27.6%
CC1CCN(C2=C(NS(=O)(=O)c3ccccc3)C(=O)c3ccccc3C2=O)CC1	19.8	?	-22.7%	?	19.7*	?
CCn1nc(C)cc1C(=O)n1nc(C)c(Sc2ncccn2)c1C	-4.0	-12.0%	-2.6%	23.5%	-1.1	7.2%
CC(=O)C1=C(C)NC(SCC(=O)c2ccc(Cl)cc2Cl)=C(C#N)C1c1ccco1 (stereo not given)	-7.6	39.7%	2.51µM*	?	1.8	?
Cc1nn(-c2cccc(C(F)(F)F)c2)c(Cl)c1/C=N/Nc1cccc(C(=O)O)c1	+	4.7%[2.32 µM]	0.4%	257.1%	105.8*	i
O=C(c1ccccc1)N1CCN(c2ccc([N+](=O)[O-])cc2-n2cccc2)CC1	-12.1	?	?	-6.8%	6.8	-8.3%
C=Cc1ccc(Cn2c(C)c(C(=O)NCc3ccccc3C(F)(F)F)sc2=O)cc1	/	-15.4%	/	/	/	/
NC(c1csc(Nc2cc(NCCCO)ncn2)n1)c1ccccc1Cl (stereo not given)	/	-10.5%	/	/	/	/
COc1cccc(NC(=O)CN2C(=O)NC(C)(CCC(C)C)C2=O)c1 (stereo not given)	-6.8	-0.6%	-12.3%	10.4µM*	-2.4	17.0%
CC(=O)c1ccc(N2C(=NC(=O)CCC3CCCC3)SC3CS(=O)(=O)CC32)cc1 (stereo not given)	-1.0	1.3%	0.5%	2.6%	-2.6	4.7%
CCOC(=O)C1(c2ccccc2)CCN(CCC(=O)Nc2ccc(C(=O)OC)cc2)CC1	/	-5.3%	?	5.22µM*	/	9.28µM*
CCOc1ccccc1NC(=O)C(c1ccccc1)N1CCN(C(=O)c2ccco2)CC1 (stereo not given)	/	-8.7%	?	9.28µM*	/	?
SMILES	Shiga inhibitor	AMA1-RON2 inh	HCV inh	Pf growth 48h	CHX counter	Pf growth 96h
CCOC(=O)C1CCN(C(=O)Cn2ncc3c([nH]c4ccccc43)c2=O)CC1	5.8	-3.4%	13.9%	25.8%	-0.5	21.4%
Cc1cc2c(cc1C)-c1nnnn1C(N1CCCC1)C(=O)N2 (stereo not given)	/	18.7%	/	/	/	/
Cc1ccc(N(CC(=O)N2CCCCCC2)S(C)(=O)=O)cc1Cl	/	2.0%	3.6%	-21.8%	1.0	7.38µM*
C#CCOCCOCCOCCNc1nc(N2CCN(C(=O)CCCCCCCCCCNC(=O)[C@@H]([C@H](C)O)n3cc(C)nn3)CC2)nc(N2CCN(C(=O)CCCCCCCCCCNC(=O)[C@@H]([C@H](C)O)n3cc(C)nn3)CC2)n1	/	-3.9%	-23.7%	0.104µM*	/	0.0738µM*
O=C(NCCc1c[nH]c2ccccc12)c1cc2sccc2n1Cc1ccccc1	-3.8	-19.1%	5.01µM*	/	-1.7	0.1%
CC(C)(C)NC(=O)C1C(c2ccccc2)=Nc2ccccc2N1C(=O)c1ccc(C(F)(F)F)cc1 (stereo not given)	/	5.0%	/	/	/	/
CCCNC(=O)C1(C)CCN(C(=O)c2cccnc2Oc2ccccc2)C1 (stereo not given)	/	24.4%	/	/	/	/
O=C(Nc1ccc(N2CCN(C(=O)c3ccccc3)CC2)cc1)c1cc2ccccc2o1	-10.7	-0.8%	?	11.7µM*	-5.2	/
Cc1cc(OCC(=O)OCC(=O)NCc2ccco2)ccc1Cl	/	-1.3%	-5.4%	?	/	27.2%
COc1ccc(NC(=O)NC(=O)c2ccccc2)cc1	/	1.5%	22.8%	283.1%	25.0*	132.9%
CCOC(=O)C(C(=O)OCC)C(=O)c1cccc2ccc3ccccc3c12	/	-5.1%	/	/	/	/
Nc1ccc(/C=C/C(=O)c2ccco2)cc1	+	-5.7%[2.32 µM]	-3.2%	41.0%	68.7*	-9.4%
CCCn1c(SCC(=O)Nc2ccccc2C(=O)NC2CC2)n[nH]c1=O	/	-8.1%	-0.5%	-1.4%	/	-0.5%
O=C(Oc1ccc(Oc2ccccc2)cc1)N1CCC(O)CC1	60.4*	15.3%	?	29.3%	51.9*	43.7%
CCc1cccc(N(C)C(N)=Nc2cccc3ccccc23)c1	-6.6	-5.1%	-2.5%	13.5µM*	-3.8	9.53µM*
CC(=O)Nc1cc(-c2ccc(C(=O)N3CCOCC3)cc2)cn2c(-c3ccc(S(C)(=O)=O)cc3)cnc12	/	37.6%	/	/	/	/
CCC(C)(C)C1CCC(=NNC(=S)Nc2ccccc2)CC1 (stereo not given)	5.5	4.2%	5.6%	?	2.8	3.9%
NC(=O)c1ccsc1NC(=O)CSc1nncs1	/	27.5%	16.7%	39.7%	/	-15.7%
CCCC(c1nnnn1CC(=O)OCC)N(Cc1cc2c(C)cc(C)cc2[nH]c1=O)C1CCCC1 (stereo not given)	-5.7	4.8%	12.2%	13.1µM*	-4.0	/
O=C(O)c1cc(-c2ccc(/C=N/Nc3ccc(Cl)cc3)o2)ccc1Cl	14.1	-2.9%	22.0%	11.3%	1.8	98.3%
